Several values for one entry are separate records, joined by “and”; a condition that tells them apart may be missing. Identical values can stand only once. This is part of a sample that, as a whole, favours compounds with a hit. Of some 83,000 tested, about 20% had one in any assay.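 Single-concentration screen, 48 h exposure, 96-well plates. Endpoint: percent growth. Below 10 = active.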 Where a structure was tested more than once in an assay, its records may differ in their call. Activity calls are given as the source filed them.

Test in all cases: NCI-60 one-dose screen, 48 h (100 = growth as untreated, 0 = no growth, -100 = all killed)
For test [1], the system named is HCT-15 colon.
Test [2] deals with HT29 colon.
For test [3], the system named is SNB-75 CNS.
Test [4] relates to SNB-19 CNS.
Test [5] deals with U251 CNS.
Test [6] has as its system PC-3 prostate.
The test system of test [7] is SK-MEL-5 melanoma.
Test [8] deals with UACC-62 melanoma. The settings on record: 10 µM unless noted.
The test system of test [9] is LOX IMVI melanoma. The settings on record: 10 µM unless noted.
Test [10] concerns SK-MEL-28 melanoma. The settings on record: 10 µM unless noted.
Test [11] relates to SK-MEL-2 melanoma.
Test [12] concerns EKVX NSCLC.
Test [13] has as its system SN12C renal.
In test [14] the test system is UO-31 renal.
The subject of test [15] is TK-10 renal.
Test [16] has as its system ACHN renal. The settings on record: 10 µM unless noted.
The test system of test [17] is CAKI-1 renal. The settings on record: 10 µM unless noted.
Test [18] concerns A498 renal.
In test [19] the test system is CCRF-CEM leukemia.
Test [20] deals with MOLT-4 leukemia.

On to `Cc1nn(-c2ccccc2)nc1C(=O)Nc1ccccc1C(=O)NCC1CC1`, for which the growth in test [1] (10 µM unless noted) was 87.5% (inactive) and 71.2% (inactive); in [2] (10 µM unless noted) it was 99.6% (inactive) and 72.6% (inactive); in test [3] (10 µM unless noted) it was 121% (inactive) and 4.66% (active); in [4] (10 µM unless noted) it was 122% (inactive) and 54.3% (inactive); in test [5] (10 µM unless noted), 73.3% (inactive); in test [6] (10 µM unless noted), 85.2% (inactive) and 78.2% (inactive). In addition, the growth was 95.7% (inactive) and 93.5% (inactive) in test [7] (10 µM unless noted); 86.4% (inactive) and 88.3% (inactive) in test [8]; 86.9% (inactive) in test [9]; 104% (inactive) and 95.8% (inactive) in test [10]; 117% (inactive) and 103% (inactive) in test [11] (10 µM unless noted); 79.4% (inactive) in test [12] (10 µM unless noted). The growth in test [13] (10 µM unless noted) was 89.2% (inactive) and 45.2% (inactive); in [14] (10 µM unless noted), 95.5% (inactive) and 57.1% (inactive); in [15] (10 µM unless noted) it was 83.5% (inactive); in test [16], 91.8% (inactive) and 19.9% (inactive); in test [17], 97.6% (inactive) and 37.7% (inactive); in [18] (10 µM unless noted) it was 107% (inactive) and 92.8% (inactive). The growth was 86.8% (inactive) in test [19] (10 µM unless noted); 103% (inactive) and 75.6% (inactive) in test [20] (10 µM unless noted).

On to `CC1=C(/C=C/C(C)=C/C=C/C(C)=C/C=N/NC(=S)NC(=S)N/N=C/C=C(C)/C=C/C=C(C)/C=C/C2=C(C)CCCC2(C)C)C(C)(C)CCC1`, for which the growth in test [1] (10 µM unless noted) was 26.5% (inactive) and -6.65% (active); in [2] (10 µM unless noted) it was -0.991% (active) and -29.3% (active); in [3] (10 µM unless noted) it was -4.78% (active) and -40% (active); in test [4] (10 µM unless noted), 36.2% (inactive) and 16.3% (inactive); in test [5] (10 µM unless noted), -61.8% (active) and -94.4% (active); in test [6] (10 µM unless noted) it was -1.77% (active) and -12.4% (active). The growth was -63% (active) and -96.5% (active) in test [7] (10 µM unless noted); -60% (active) and -75.5% (active) in test [8]; -100% (active) and -93.6% (active) in [9]; -24.4% (active) and -57.5% (active) in [10]; -66.4% (active) and -84.6% (active) in test [11] (10 µM unless noted); 36% (inactive) and 25.5% (inactive) in [12] (10 µM unless noted). Besides, the growth in test [13] (10 µM unless noted) was -29% (active) and -55.2% (active); in [14] (10 µM unless noted), -36% (active) and -47.4% (active); in [15] (10 µM unless noted) it was -8.64% (active) and -42.5% (active); in test [16] it was 38.9% (inactive) and 10.2% (inactive); in test [17], -37.9% (active) and -20.1% (active); in test [18] (10 µM unless noted), 23.6% (inactive) and -47.4% (active). Also, the growth is -16.5% (active) and -23.4% (active) in [19] (10 µM unless noted); -22.2% (active) and -41.2% (active) in test [20] (10 µM unless noted).

`CCCCCn1sc(=O)n(Cc2ccc(CNC(=O)C(C)c3ccc(CC(C)C)cc3)cc2)c1=O` (stereo unspecified): the growth in test [1] (10 µM unless noted) is 101% (inactive) and -35% (active); in test [2] (10 µM unless noted), 112% (inactive) and -52.1% (active); in test [3] (10 µM unless noted) it was 94.3% (inactive) and -20.9% (active); in test [4] (10 µM unless noted) it was 98.7% (inactive) and 43.3% (inactive); in test [5] (10 µM unless noted), 87.4% (inactive) and 8.32% (active); in test [6] (10 µM unless noted) it was 93.7% (inactive) and -64.4% (active). Further, the growth in [7] (10 µM unless noted) was 101% (inactive) and -89.2% (active); in test [8], 96.9% (inactive) and -65.1% (active); in test [9], 104% (inactive) and -92.7% (active); in test [10], 107% (inactive) and -52.5% (active); in test [11] (10 µM unless noted), 106% (inactive) and -18.6% (active); in test [12] (10 µM unless noted) it was 96.9% (inactive) and -65.7% (active). Further, the growth in test [13] (10 µM unless noted) is 95.3% (inactive) and -52.9% (active); in test [14] (10 µM unless noted) it was 85.8% (inactive) and -100% (active); in test [15] (10 µM unless noted), 106% (inactive) and -86.8% (active); in test [16], 92.4% (inactive) and -100% (active); in test [17], 91.2% (inactive) and -73% (active); in [18] (10 µM unless noted), 113% (inactive) and 40% (inactive). Besides, the growth in test [19] (10 µM unless noted) was 95.8% (inactive) and 2.99% (active); in test [20] (10 µM unless noted), 101% (inactive) and -4.68% (active).

Consider `O=C(O)c1sccc1O`, for which the growth in test [1] (10 µM) was 81% (inactive); in test [1] (100 µM), 31.5% (inactive); in test [2] (10 µM), 105% (inactive); in test [2] (100 µM), 30.2% (inactive); in test [3] (10 µM), 84.6% (inactive); in test [3] (100 µM) it was 28.5% (inactive). Moreover, the growth in test [4] (10 µM) is 82.1% (inactive); in test [4] (100 µM), 34.8% (inactive); in [5] (10 µM), 76.6% (inactive); in [5] (100 µM) it was 15.9% (inactive); in [6] (10 µM), 49.3% (inactive); in test [6] (100 µM) it was 23% (inactive). For the same molecule, the growth in test [7] (10 µM) is 78.6% (inactive); in test [7] (100 µM), 7.35% (active); in test [11] (10 µM), 87.2% (inactive); in test [11] (100 µM), 8.51% (active); in test [12] (10 µM), 81.3% (inactive); in test [12] (100 µM), 33.5% (inactive). Further, the growth in test [13] (10 µM) is 76.3% (inactive); in test [13] (100 µM), 35.7% (inactive); in test [14] (10 µM), 48.1% (inactive); in test [14] (100 µM) it was 26.7% (inactive); in test [15] (10 µM) it was 133% (inactive); in [15] (100 µM), 68.8% (inactive). Besides, the growth in test [16] is 70.7% (inactive); in test [18] (10 µM), 89.1% (inactive); in test [18] (100 µM) it was 46.2% (inactive); in test [19] (10 µM), 47.7% (inactive); in test [19] (100 µM), 15.1% (inactive); in [20] (10 µM) it was 46.1% (inactive). The growth in test [20] (100 µM) is 17.4% (inactive).
